An excerpt weighted towards active compounds, which were near 6.3% of everything screened.
MK inhibit: inhibitors of Streptococcus pneumoniae mevalonate kinase; inhibition, % at 10 µM; purified MK, PK/LDH-coupled NADH absorbance 340 nm; 0.48% of 65,000 active;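 active means ranked among the strongest by inhibition in the single 10 µM screen, a fixed top-ranked set picked for dose follow-up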
DPM-DC inhibit: inhibitors of Streptococcus pneumoniae diphosphomevalonate decarboxylase; purified DPM-DC, PK/LDH coupled NADH fluorescence; 0.49% of 65,000 active; calls only at 10 µM;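 active means the 320 compounds with the highest percent inhibition in the single-dose primary screen, excluding strongly autofluorescent ones, cut at about 32% in these data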;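 further: kinetic rate of NADH fluorescence loss reporting ADP formed by the decarboxylase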
NADH coupling: blocks coupling enzymes of NAD/NADH assays; coupled PK/LDH NADH assays, four targets; IC50, µM (titrated, usually from 10 µM), for the others: top-dose inhibition; 0.02% of 65,000 active; AID 774;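 active means single-dose screening hits from any of four coupled enzyme assays that gave an IC50 when retested across doses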;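 further: the DPM-DC format reads NADH fluorescence rather than 340 nm absorbance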
PMK inhibit: inhibitors of Streptococcus pneumoniae phosphomevalonate kinase; AID 539; inhibition, % at 10 µM; purified PMK, PK/LDH-coupled NADH absorbance 340 nm; 0.49% of 65,000 active;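 active means top-ranked compounds by inhibition in the single 10 µM screen, taking a fixed number of the strongest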;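 further: 0% = full reaction with DMSO carrier and 100% = background rate without enzyme reaction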
A340 absorber: compounds absorbing at 340 nm; compound absorbance at 340 nm, fold over control; fold change at 10 µM; 65,000 tested, under 10 active; AID 708;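 active means at 10 µM dose, initial 340 nm absorbance at least 2 fold that of control wells; inactive means change under 2 fold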;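 further: initial absorbance extrapolated from kinetic A340 decline of NADH oxidation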
Autofluor 339: intrinsic fluorescence of library compounds, ex339/em460 – biochemical, MLSMR library, data from DPM-DC assay, artefact control, profiling panel; AID 709; fluorescence fold increase at 10 µM; compound autofluorescence, ex339/em460 nm, NADH buffer; stronger effect = higher value; 1 = no-compound wells, NADH background; 5.5% of 65,000 active;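 active means at 10 µM, mean starting fluorescence two-fold or more over control wells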;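 further: signal is the first read of a kinetic run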
Numbers without * were called inactive; i = inactive; · = no result shown.

SMILES | MK inhibit | DPM-DC inhibit | NADH coupling | PMK inhibit | A340 absorber | Autofluor 339
Nc1ccc[n+](Cc2ccccn2)c1 | 4 | i | 8% | 20 | 1.1 | 2.1*
CCOC(=O)C1=C(NC(=O)c2ccc(Br)o2)Nc2ccccc2N=C1 | 33 | i | 29% | 36* | 1.1 | 1.2
Cc1ccccc1-c1nnc(-c2ccc(Br)cc2)o1 | 5 | i | 4% | 7 | 1 | 1.1
Nc1nc(-c2ccco2)c(-c2ccco2)s1 | 1 | i | 6% | 16 | 1.1 | 1.1
CCOC(=O)C1CCN(CC(=O)Nc2c(C(=O)OC)[nH]c3ccccc23)CC1 | 16 | i | 9% | 10 | 1 | 1.4
Cn1c2ccccc2c2ncn(CCCN3CCOCC3)c(=O)c21 | 1 | i | 6% | 8 | 1 | 2.4*
COc1ccccc1N1CCN(S(=O)(=O)CC23CCC(CC2=O)C3(C)C)CC1 (configuration not stated) | 3 | i | 3% | 20 | 0.97 | 1.1
Cc1nn2c3c(cnc2c1-c1ccc(Cl)cc1)C(=O)CC(c1ccco1)C3 (configuration not stated) | 8 | i | 7% | 10 | 1.1 | 1.4
CCOc1ccccc1Nc1nc2ccccc2n2cnnc12 | 10 | · | 13% | 15 | 1.1 | 2.1*
Cc1ccc2nc3c(cc(C(=O)NCc4cccnc4)c(=N)n3C(C)C)c(=O)n2c1 | 3 | · | 7% | 11 | 1 | 5*
CCOc1ccc(-c2nnc(SCC(=O)N3CCN(c4ccccc4)CC3)o2)cc1 | 11 | i | 4% | 26* | 1 | 1.1
COc1ccc(-c2cc3nc(C4CCN(C(=O)OC(C)(C)C)CC4)c(C(=O)O)cn3n2)cc1 | 1 | i | 15% | 22 | 1.1 | 2.7*
C=COC(=O)CSc1nc(-c2cccs2)ccc1C#N | 8 | i | 3% | 0 | 1.1 | 2.1*
CCC(CC)C(=O)Nc1nnc(-c2cccs2)s1 | 0 | i | 13% | 17 | 1 | 2.6*
Cn1c(NCCCN2CCOCC2)nc2c1c(=O)n(Cc1ccc(Cl)c(Cl)c1)c(=O)n2C | 8 | i | 5% | 7 | 1.1 | 1.1
O=C(O)CCC(NS(=O)(=O)c1ccc(-c2ccccc2)cc1)C(=O)O (configuration not stated) | 11 | i | 7% | 8 | 1 | 1.1
CCCCc1cc(=O)oc2cc(C)cc(OCC(=O)O)c12 | 8 | · | 6% | 4 | 1.1 | 3.8*
O=c1c2nnn(Cc3ccc(Cl)cc3)c2ncn1Cc1ccc(F)cc1 | 16 | i | 3% | 12 | 0.99 | 1
COc1ccc(NC(=O)c2ccco2)c(NC(=O)Cc2cccs2)c1 | 5 | i | 2% | 1 | 1 | 1.1
N=c1c(C(=O)NCc2ccc(F)cc2)cc2c(=O)n3ccccc3nc2n1CC1CCCO1 (configuration not stated) | 5 | · | 7% | 9 | 1 | 3.9*
COc1ccc2c(c1)CCc1c(C(=O)N3CCCCCC3)noc1-2 | 0 | i | 5% | 16 | 1 | 1.1
COc1nc(-c2ccccc2)ccc1-c1noc(COc2ccccc2)n1 | 17 | · | 9% | 0 | 1.1 | 2.1*
Fc1cccc2sc(N3CCOCC3)nc12 | 9 | i | 5% | 10 | 0.97 | 1
CN1CCN(C(=O)Cn2c(=O)oc3cc(S(=O)(=O)NCc4ccccc4)ccc32)CC1 | 9 | i | 5% | 7 | 1.1 | 1.1
Cc1cc2cc(CNC(=O)CC(C)C)ccc2n1C | 5 | i | 7% | 15 | 1 | 1.1
SMILES | MK inhibit | DPM-DC inhibit | NADH coupling | PMK inhibit | A340 absorber | Autofluor 339
O=C1C(=O)N(CCCn2ccnc2)C(c2cccnc2)/C1=C(/O)c1ccc(F)cc1 (configuration not stated) | 8 | i | 4% | 0 | 1.1 | 0.93
N#Cc1cc2c(=O)n3ccccc3nc2n(CCN2CCOCC2)c1=O | 4 | · | 8% | 12 | 1.1 | 3.9*
COc1cccc(OC)c1OCCCCN1CCCC1 | 52* | i | 20% | 8 | 1.1 | 1
COCCNC(=O)CSc1nc2ccc(N3CCOCC3)cc2c(=O)n1CCc1ccccc1 | 10 | · | 9% | 7 | 1 | 4.1*
O=C(NC1CCCCC1)c1cc2nc(-c3ccco3)cc(C(F)(F)F)n2n1 | 15 | · | 4% | 2 | 1 | 2.9*
CCOC(=O)C1CCN(C(=O)Cc2ccc(OC)c(OC)c2)CC1 | 2 | i | 8% | 22 | 1 | 1.1
CCN(CC)CCCNC(=O)c1cn(CCOC)c(=O)c2c1c1ccccc1n2C | 6 | · | 8% | 10 | 1 | 4.4*
O=C(CCc1nc(-c2ccccc2F)no1)NCCc1ccccc1Cl | 0 | i | 5% | 16 | 1 | 1.1

Screening results as filed in PubChem.
